# Tests used:
# Experiment in all cases: DAPPL (digital affinity profiling via proximity ligation, sequencing); 10 mM Tris-HCl pH 7.5, 50 mM NaCl, 1 mM DTT, 4% glycerol, room temperature, 30 min; GST-TFs on glutathione beads, 16-mer random dsDNA library, 0.1% formaldehyde crosslink after washing; high values mean tight binding
# FLI1 = molecular target: T1, FLI1 (Homo sapiens, UniProt Q01543 1-452); settings: protein: recombinant; tags: N-terminal GST; dsDNA, one strand shown
# T1 sequence: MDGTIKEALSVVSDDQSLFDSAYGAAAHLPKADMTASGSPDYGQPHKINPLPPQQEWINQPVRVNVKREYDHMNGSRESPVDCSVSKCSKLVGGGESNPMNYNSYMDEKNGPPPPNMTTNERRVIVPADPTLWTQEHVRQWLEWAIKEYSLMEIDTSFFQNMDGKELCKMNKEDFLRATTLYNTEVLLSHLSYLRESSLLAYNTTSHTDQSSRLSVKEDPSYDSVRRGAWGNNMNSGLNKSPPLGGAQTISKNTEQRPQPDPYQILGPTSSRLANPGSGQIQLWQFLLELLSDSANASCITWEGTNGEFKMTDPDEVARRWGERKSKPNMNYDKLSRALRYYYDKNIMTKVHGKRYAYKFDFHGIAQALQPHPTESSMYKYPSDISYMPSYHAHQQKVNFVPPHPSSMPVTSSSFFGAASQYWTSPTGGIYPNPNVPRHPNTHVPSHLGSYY
# Procedure, shortened: (§1)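 Yeast served to express human transcription factors as GST fusions, which were then captured on glutathione beads and labelled with DNA barcodes. Pooled with a tag-only sample, they were incubated with 200 nmole of a 16-mer random double-stranded DNA library for 30 min at room temperature in Tris/NaCl/DTT/glycerol buffer, washed, crosslinked with 0.1% formaldehyde, ligated by proximity, amplified by PCR and sequenced. Dividing each hexamer's read frequency for a factor by its frequency for the tag-only sample gives the binding signal.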
# ELK1 = molecular target: T2, ELK1 (Homo sapiens, UniProt P19419 1-428); settings: protein: recombinant; tags: N-terminal GST; dsDNA, one strand shown
# T2 sequence: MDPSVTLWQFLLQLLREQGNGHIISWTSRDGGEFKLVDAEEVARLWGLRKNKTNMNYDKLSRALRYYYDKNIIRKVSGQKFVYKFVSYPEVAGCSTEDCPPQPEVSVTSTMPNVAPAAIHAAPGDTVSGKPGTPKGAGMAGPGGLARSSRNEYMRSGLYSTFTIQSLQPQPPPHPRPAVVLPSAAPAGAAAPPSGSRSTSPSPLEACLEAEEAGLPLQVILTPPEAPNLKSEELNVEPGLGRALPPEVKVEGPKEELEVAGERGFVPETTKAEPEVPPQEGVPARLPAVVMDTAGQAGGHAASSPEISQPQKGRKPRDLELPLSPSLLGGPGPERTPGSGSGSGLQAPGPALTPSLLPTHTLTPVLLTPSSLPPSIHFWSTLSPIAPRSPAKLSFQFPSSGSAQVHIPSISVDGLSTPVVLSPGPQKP
# Procedure, shortened: as §1
# GABPA = molecular target: T3, GABPA (Homo sapiens, UniProt Q06546 1-454); settings: protein: recombinant; tags: N-terminal GST; dsDNA, one strand shown
# T3 sequence: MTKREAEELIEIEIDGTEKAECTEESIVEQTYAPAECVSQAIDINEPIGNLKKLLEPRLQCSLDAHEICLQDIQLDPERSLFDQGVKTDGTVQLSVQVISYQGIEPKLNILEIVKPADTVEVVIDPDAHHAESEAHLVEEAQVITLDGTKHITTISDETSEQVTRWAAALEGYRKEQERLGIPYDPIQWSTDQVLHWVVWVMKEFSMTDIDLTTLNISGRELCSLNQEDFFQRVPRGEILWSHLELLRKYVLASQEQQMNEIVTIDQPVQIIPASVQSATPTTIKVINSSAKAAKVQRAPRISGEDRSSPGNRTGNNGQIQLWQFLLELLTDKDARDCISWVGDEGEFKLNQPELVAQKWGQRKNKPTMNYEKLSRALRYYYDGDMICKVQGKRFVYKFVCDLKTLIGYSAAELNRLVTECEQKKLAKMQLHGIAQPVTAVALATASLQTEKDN
# Procedure, shortened: as §1
# ERG = molecular target: T4, ERG (Homo sapiens, UniProt P11308 1-479); settings: protein: recombinant; tags: N-terminal GST; dsDNA, one strand shown
# T4 sequence: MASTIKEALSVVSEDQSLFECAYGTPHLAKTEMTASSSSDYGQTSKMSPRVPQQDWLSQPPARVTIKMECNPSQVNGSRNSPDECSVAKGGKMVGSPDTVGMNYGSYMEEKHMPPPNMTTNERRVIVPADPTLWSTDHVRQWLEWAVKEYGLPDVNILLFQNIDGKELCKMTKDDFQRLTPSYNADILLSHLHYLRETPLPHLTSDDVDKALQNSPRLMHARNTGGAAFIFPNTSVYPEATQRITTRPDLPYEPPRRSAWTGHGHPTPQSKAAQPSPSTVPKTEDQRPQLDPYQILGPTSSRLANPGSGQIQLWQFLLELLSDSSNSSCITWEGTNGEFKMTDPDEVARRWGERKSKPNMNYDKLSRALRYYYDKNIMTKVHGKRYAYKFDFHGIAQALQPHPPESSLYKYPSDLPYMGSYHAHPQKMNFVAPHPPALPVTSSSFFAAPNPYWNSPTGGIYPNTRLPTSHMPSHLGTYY
# Procedure, shortened: as §1
# ELF1 = ELF1 (Homo sapiens, UniProt P32519 1-619); settings: protein: recombinant; tags: N-terminal GST; dsDNA, one strand shown
# Sequence of ELF1 (P32519 whole entry): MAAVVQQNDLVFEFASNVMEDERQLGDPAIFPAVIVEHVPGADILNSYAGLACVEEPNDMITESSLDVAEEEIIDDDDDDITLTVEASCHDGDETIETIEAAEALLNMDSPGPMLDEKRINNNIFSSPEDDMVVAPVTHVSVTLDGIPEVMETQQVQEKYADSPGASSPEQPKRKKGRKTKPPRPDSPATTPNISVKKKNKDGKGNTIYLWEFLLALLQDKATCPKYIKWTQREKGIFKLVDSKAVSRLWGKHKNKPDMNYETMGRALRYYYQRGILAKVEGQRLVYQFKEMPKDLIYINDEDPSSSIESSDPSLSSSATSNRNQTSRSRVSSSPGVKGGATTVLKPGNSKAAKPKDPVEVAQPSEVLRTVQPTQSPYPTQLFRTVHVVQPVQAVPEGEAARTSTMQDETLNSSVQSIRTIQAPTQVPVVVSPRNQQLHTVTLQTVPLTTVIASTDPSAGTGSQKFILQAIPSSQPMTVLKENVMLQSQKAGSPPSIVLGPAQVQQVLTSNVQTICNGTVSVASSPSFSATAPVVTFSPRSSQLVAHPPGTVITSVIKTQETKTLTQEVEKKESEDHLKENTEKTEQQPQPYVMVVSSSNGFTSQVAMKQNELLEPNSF
# Procedure, shortened: as §1
# EHF = molecular target: T5, EHF (Homo sapiens, UniProt Q9NZC4 1-300); settings: protein: recombinant; tags: N-terminal GST; dsDNA, one strand shown
# T5 sequence: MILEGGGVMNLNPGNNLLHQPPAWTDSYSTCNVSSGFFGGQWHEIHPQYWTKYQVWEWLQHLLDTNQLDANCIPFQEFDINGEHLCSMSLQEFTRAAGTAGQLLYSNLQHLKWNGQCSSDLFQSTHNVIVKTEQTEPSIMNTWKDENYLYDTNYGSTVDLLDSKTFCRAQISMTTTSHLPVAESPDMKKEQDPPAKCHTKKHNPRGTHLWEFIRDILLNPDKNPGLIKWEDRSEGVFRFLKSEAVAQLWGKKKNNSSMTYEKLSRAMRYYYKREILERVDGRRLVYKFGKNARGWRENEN
# Procedure, shortened: as §1
# SPI1 = SPI1 (Homo sapiens, UniProt P17947 1-270); settings: protein: recombinant; tags: N-terminal GST; dsDNA, one strand shown
# Procedure, shortened: as §1
# SPIB = SPIB (Homo sapiens, UniProt Q01892 1-262); settings: protein: recombinant; tags: N-terminal GST; dsDNA, one strand shown
# Sequence of SPIB (Q01892 whole entry): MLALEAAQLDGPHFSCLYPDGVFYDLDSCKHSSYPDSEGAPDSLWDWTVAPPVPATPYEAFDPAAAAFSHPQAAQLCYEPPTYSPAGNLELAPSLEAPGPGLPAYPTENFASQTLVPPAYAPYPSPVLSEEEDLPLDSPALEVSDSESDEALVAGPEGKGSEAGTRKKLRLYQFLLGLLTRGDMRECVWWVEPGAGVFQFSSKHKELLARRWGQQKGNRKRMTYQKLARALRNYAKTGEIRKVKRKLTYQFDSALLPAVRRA
# Procedure, shortened: as §1
# ELK3 = molecular target: T6, ELK3 (Homo sapiens, UniProt P41970 1-407); settings: protein: recombinant; tags: N-terminal GST; dsDNA, one strand shown
# T6 sequence: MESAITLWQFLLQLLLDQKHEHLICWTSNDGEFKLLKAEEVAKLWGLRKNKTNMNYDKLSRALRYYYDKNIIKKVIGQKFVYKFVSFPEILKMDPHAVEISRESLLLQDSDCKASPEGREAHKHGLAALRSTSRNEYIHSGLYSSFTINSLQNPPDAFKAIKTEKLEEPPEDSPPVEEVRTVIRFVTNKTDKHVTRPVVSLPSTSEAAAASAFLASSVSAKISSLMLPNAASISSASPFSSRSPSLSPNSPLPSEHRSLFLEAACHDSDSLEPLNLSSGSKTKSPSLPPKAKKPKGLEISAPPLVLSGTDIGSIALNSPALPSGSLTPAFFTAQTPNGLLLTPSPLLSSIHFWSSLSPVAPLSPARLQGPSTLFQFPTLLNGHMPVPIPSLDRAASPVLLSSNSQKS
# Procedure, shortened: as §1
# FEV = molecular target: T7, FEV (Homo sapiens, UniProt Q99581 1-238); settings: protein: recombinant; tags: N-terminal GST; dsDNA, one strand shown
# T7 sequence: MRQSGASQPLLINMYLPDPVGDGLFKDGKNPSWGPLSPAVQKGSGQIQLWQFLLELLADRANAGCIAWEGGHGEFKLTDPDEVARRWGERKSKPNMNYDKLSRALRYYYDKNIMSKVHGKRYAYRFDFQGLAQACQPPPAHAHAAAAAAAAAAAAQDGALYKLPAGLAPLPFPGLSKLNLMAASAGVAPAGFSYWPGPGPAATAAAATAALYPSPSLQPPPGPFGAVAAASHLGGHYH
# Procedure, shortened: as §1
# ETV5 = ETV5 (Homo sapiens, UniProt P41161 1-510); settings: protein: recombinant; tags: N-terminal GST; dsDNA, one strand shown
# Sequence of ETV5 (P41161 whole entry): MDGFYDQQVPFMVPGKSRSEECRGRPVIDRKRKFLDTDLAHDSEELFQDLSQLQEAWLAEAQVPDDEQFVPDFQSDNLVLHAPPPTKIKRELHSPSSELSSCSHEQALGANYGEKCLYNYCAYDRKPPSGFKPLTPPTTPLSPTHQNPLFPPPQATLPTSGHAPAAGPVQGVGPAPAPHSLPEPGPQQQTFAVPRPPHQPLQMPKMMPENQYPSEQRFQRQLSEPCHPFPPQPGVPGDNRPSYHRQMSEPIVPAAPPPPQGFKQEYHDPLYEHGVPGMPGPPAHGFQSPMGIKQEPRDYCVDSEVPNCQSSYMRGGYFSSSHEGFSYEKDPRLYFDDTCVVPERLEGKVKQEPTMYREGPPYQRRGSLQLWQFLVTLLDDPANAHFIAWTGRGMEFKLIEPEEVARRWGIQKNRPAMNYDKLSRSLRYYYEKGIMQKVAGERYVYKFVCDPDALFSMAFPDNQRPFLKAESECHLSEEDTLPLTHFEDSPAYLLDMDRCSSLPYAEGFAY
# Procedure, shortened: as §1
# HSF1 = HSF1 (Homo sapiens, UniProt Q00613 1-529); settings: protein: recombinant; tags: N-terminal GST; chain copies: 3; dsDNA, one strand shown
# Sequence of HSF1 (Q00613 whole entry): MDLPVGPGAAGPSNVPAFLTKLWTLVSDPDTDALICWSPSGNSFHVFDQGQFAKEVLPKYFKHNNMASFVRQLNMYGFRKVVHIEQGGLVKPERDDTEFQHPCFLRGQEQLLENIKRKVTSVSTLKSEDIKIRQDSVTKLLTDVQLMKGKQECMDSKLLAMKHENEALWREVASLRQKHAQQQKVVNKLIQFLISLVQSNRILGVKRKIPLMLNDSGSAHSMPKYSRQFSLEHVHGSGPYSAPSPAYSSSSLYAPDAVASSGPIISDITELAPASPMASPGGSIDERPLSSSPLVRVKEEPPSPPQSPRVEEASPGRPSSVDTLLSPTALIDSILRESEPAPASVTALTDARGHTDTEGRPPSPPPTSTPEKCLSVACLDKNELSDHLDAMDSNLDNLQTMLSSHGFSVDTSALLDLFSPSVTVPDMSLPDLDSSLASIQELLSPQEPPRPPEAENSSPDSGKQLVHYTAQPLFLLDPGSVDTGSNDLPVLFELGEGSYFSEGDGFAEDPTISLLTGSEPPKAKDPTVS
# Procedure, shortened: as §1
# SPIC = molecular target: T8, SPIC (Homo sapiens, UniProt Q8N5J4 1-248); settings: protein: recombinant; tags: N-terminal GST; dsDNA, one strand shown
# T8 sequence: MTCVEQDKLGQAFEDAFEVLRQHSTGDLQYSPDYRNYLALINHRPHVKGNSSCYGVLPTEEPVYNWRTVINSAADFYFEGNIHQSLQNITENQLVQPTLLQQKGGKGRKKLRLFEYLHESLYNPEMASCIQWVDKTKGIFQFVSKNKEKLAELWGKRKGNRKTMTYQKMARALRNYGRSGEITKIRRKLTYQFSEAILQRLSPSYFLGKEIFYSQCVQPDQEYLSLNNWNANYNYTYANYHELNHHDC
# Procedure, shortened: as §1
# ELF4 = ELF4 (Homo sapiens, UniProt Q99607 1-663); settings: protein: recombinant; tags: N-terminal GST; dsDNA, one strand shown
# Sequence of ELF4 (Q99607 whole entry): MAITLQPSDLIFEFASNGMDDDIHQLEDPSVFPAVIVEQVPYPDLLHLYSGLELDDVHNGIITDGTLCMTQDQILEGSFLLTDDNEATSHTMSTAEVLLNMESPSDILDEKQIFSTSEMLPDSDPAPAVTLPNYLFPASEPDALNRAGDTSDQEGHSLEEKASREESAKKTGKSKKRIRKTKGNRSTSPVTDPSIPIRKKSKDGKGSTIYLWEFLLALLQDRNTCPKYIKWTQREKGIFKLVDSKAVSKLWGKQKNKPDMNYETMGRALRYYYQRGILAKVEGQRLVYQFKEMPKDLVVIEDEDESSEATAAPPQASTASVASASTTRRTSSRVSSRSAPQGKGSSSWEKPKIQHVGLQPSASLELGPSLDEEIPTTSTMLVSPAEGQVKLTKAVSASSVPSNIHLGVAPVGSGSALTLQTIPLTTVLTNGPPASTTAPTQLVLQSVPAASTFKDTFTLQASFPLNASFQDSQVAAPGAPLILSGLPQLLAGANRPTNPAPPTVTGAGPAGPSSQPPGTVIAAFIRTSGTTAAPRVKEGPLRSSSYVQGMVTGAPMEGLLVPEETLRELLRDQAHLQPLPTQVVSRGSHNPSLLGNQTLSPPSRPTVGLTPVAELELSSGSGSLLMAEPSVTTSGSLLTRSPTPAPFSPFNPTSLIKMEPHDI
# Procedure, shortened: as §1
# ELK4 = molecular target: T9, ELK4 (Homo sapiens, UniProt P28324-2 1-405); settings: protein: recombinant; tags: N-terminal GST; dsDNA, one strand shown
# T9 sequence: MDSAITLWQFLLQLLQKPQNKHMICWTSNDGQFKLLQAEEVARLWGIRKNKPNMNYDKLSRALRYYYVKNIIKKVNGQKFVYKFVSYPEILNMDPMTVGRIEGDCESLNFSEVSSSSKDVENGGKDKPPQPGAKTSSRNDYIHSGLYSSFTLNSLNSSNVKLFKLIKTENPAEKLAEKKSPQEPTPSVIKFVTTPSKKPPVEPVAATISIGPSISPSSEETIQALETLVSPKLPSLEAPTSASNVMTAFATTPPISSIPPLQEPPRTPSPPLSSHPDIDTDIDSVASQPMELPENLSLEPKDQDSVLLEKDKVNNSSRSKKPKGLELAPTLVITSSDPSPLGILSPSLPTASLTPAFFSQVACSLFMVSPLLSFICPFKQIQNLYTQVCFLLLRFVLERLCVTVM
# Procedure, shortened: as §1
# ETV2 = molecular target: T10, ETV2 (Homo sapiens, UniProt O00321 1-342); settings: protein: recombinant; tags: N-terminal GST; dsDNA, one strand shown
# T10 sequence: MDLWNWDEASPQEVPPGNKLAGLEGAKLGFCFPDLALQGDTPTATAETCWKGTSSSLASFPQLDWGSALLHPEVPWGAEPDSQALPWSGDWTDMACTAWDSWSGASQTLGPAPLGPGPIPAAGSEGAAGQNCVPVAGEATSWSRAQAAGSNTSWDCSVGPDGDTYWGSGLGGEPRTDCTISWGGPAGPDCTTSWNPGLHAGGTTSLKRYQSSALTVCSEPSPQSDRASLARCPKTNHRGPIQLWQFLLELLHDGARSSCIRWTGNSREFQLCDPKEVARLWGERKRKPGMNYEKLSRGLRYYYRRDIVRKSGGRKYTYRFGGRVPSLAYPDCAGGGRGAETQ
# Procedure, shortened: as §1
# ELF3 = molecular target: T11, ELF3 (Homo sapiens, UniProt P78545 1-371); settings: protein: recombinant; tags: N-terminal GST; dsDNA, one strand shown
# T11 sequence: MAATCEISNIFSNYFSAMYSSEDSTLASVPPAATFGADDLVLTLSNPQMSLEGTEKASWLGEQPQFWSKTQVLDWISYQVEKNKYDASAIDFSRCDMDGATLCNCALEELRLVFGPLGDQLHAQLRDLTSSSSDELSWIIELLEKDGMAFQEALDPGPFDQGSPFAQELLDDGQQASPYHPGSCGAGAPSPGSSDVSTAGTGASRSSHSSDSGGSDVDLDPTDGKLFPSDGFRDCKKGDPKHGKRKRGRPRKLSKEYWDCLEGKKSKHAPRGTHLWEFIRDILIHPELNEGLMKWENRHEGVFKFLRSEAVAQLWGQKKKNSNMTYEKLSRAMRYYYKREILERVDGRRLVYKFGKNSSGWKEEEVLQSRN
# Procedure, shortened: as §1
# CRX = CRX (Homo sapiens, UniProt O43186 1-299); settings: protein: recombinant; tags: N-terminal GST; dsDNA, one strand shown
# Sequence of CRX (O43186 whole entry): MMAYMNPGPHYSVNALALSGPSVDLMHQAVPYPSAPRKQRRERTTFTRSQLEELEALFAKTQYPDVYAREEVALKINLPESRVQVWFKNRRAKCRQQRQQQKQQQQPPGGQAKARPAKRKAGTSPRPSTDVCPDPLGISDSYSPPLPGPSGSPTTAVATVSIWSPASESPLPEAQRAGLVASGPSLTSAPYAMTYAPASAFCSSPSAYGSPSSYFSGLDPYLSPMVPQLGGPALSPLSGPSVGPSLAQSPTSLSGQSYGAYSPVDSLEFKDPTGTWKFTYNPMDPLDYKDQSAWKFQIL
# Procedure, shortened: as §1
# ETV1 = ETV1 (Homo sapiens, UniProt P50549 1-477); settings: protein: recombinant; tags: N-terminal GST; dsDNA, one strand shown
# Sequence of ETV1 (P50549 whole entry): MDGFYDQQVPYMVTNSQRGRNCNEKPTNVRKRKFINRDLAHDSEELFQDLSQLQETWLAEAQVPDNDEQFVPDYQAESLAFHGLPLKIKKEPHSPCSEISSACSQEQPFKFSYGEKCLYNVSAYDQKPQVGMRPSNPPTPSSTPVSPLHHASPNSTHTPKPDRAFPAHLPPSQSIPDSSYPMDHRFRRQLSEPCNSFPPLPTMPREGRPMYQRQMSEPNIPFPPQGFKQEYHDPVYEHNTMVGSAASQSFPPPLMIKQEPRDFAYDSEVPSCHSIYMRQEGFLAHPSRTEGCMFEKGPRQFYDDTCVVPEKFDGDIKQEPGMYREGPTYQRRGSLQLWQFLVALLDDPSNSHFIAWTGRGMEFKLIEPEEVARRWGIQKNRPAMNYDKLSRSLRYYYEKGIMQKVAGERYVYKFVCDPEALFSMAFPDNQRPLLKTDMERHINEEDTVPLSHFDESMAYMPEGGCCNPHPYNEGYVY
# Procedure, shortened: as §1
sequence,measurement,setting,value
CAATTC,binding signal,FLI1,"1.33 fold enrichment (6-mer frequency, TF over GST control)"
same,binding signal,ELK1,"1.27 fold enrichment (6-mer frequency, TF over GST control)"
same,binding signal,GABPA,"1.19 fold enrichment (6-mer frequency, TF over GST control)"
same,binding signal,ERG,"1.29 fold enrichment (6-mer frequency, TF over GST control)"
same,binding signal,ELF1,"1.25 fold enrichment (6-mer frequency, TF over GST control)"
same,binding signal,EHF,"1.24 fold enrichment (6-mer frequency, TF over GST control)"
same,binding signal,SPI1,"1.24 fold enrichment (6-mer frequency, TF over GST control)"
same,binding signal,SPIB,"1.44 fold enrichment (6-mer frequency, TF over GST control)"
same,binding signal,ELK3,"1.2 fold enrichment (6-mer frequency, TF over GST control)"
same,binding signal,FEV,"1.24 fold enrichment (6-mer frequency, TF over GST control)"
same,binding signal,ETV5,"1.37 fold enrichment (6-mer frequency, TF over GST control)"
same,binding signal,HSF1,"1.19 fold enrichment (6-mer frequency, TF over GST control)"
same,binding signal,SPIC,"1.16 fold enrichment (6-mer frequency, TF over GST control)"
same,binding signal,ELF4,"1.31 fold enrichment (6-mer frequency, TF over GST control)"
same,binding signal,ELK4,"1.25 fold enrichment (6-mer frequency, TF over GST control)"
same,binding signal,ETV2,"1.39 fold enrichment (6-mer frequency, TF over GST control)"
same,binding signal,ELF3,"1.34 fold enrichment (6-mer frequency, TF over GST control)"
same,binding signal,CRX,"1.07 fold enrichment (6-mer frequency, TF over GST control)"
same,binding signal,ETV1,"1.21 fold enrichment (6-mer frequency, TF over GST control)"
